Results reported in PubChem BioAssay (NCATS).

Assay: High-throughput drug toxicity screening in the BPDCN cell line Gen2.2 (AID 1224824);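 further: cells exposed to compounds for 48 h before reading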
Details: Gen2.2 BPDCN cells; at 45.8 µM (top of the series) unless noted
Outline: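 Seed 500 exponentially growing Gen2.2 cells/well; add compounds by pin tool; incubate 48 h, 37 °C, 5% CO2; add CellTiter-Glo, 15 min RT; read luminescence. % activity vs DMSO (100%) and bortezomib (0%).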
With `CC1=CC(=O)c2ccccc2C1=O` the cell viability, % of control (lower = more cytotoxic) was 2.97%. `COc1cc2nc(N3CCCN(C)CC3)nc(NC3CCN(Cc4ccccc4)CC3)c2cc1OC` gave a cell viability, % of control (lower = more cytotoxic) of 9.38%. With `C[C@@H](NCCCc1cccc(C(F)(F)F)c1)c1cccc2ccccc12` the cell viability, % of control (lower = more cytotoxic) was 264%. In the case of `COc1nc(N)nc2c1ncn2[C@@H]1O[C@H](CO)[C@@H](O)[C@@H]1O`, the cell viability, % of control (lower = more cytotoxic) is reported as 82.2%. For `Nc1nc(N)c2nc(CNc3ccc(C(=O)NC(CCC(=O)O)C(=O)O)cc3)cnc2n1` (stereo not given), the cell viability, % of control (lower = more cytotoxic) was 23.1%. Work on `CCC(=O)O[C@]1(C(=O)CCl)[C@@H](C)C[C@H]2[C@@H]3CCC4=CC(=O)C=C[C@]4(C)[C@@]3(F)[C@@H](O)C[C@@]21C` yielded a cell viability, % of control (lower = more cytotoxic) of 44.1%. Molecule `CCOC(=O)c1ccc(C#Cc2ccc3c(c2)C(C)(C)CCS3)nc1` has a cell viability, % of control (lower = more cytotoxic) of 379%. In the case of `CCN1CCCC1CNC(=O)c1cc(S(N)(=O)=O)ccc1OC` (stereo not given), the cell viability, % of control (lower = more cytotoxic) is reported as 128%. Molecule `O=C(O)c1cccnc1` has a cell viability, % of control (lower = more cytotoxic) of 127%. `COc1cc2c(Nc3ccc(Br)cc3F)ncnc2cc1OCC1CCN(C)CC1` gave a cell viability, % of control (lower = more cytotoxic) of 3.75%. For `CNC(=O)c1cc(Oc2ccc(NC(=O)Nc3ccc(Cl)c(C(F)(F)F)c3)cc2)ccn1`, the cell viability, % of control (lower = more cytotoxic) was 2.89%. Work on `CCC(=O)O[C@]1(C(=O)SCF)[C@H](C)C[C@H]2[C@@H]3C[C@H](F)C4=CC(=O)C=C[C@]4(C)[C@@]3(F)[C@@H](O)C[C@@]21C` yielded a cell viability, % of control (lower = more cytotoxic) of 84.3%. `C[C@]12C=CC(=O)C=C1CC[C@@H]1[C@@H]2C(=O)C[C@@]2(C)[C@H]1CC[C@]2(O)C(=O)CO` showed a cell viability, % of control (lower = more cytotoxic) of 158% [at 23.2 µM]. In the case of `COc1ccc(-c2ccc3cc(C(=O)O)ccc3c2)cc1C12CC3CC(CC(C3)C1)C2`, the cell viability, % of control (lower = more cytotoxic) is reported as 521%. With `CCn1cc(C(=O)O)c(=O)c2cc(F)c(N3CCNCC3)nc21` the cell viability, % of control (lower = more cytotoxic) was 194%. Molecule `NCCCC(O)(P(=O)(O)O)P(=O)(O)O` has a cell viability, % of control (lower = more cytotoxic) of 169%. Molecule `CCOC(=O)[C@H](CCc1ccccc1)N[C@H]1CS[C@H](c2cccs2)CN(CC(=O)O)C1=O` has a cell viability, % of control (lower = more cytotoxic) of 189%. Molecule `Nc1nc(=S)c2[nH]cnc2[nH]1` has a cell viability, % of control (lower = more cytotoxic) of 51.9%. For `CC(C)(C)NC(=O)[C@H]1CC[C@H]2[C@@H]3CC[C@H]4NC(=O)C=C[C@]4(C)[C@H]3CC[C@]12C`, the cell viability, % of control (lower = more cytotoxic) was 25.5%. In the case of `COc1ccc2cc3[n+](cc2c1OC)CCc1cc2c(cc1-3)OCO2`, the cell viability, % of control (lower = more cytotoxic) is reported as 19.2%.
